Tested on: CLK4
Conditions: concentration: 1 μM, replicates: in singlicate; n = 1
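Note: KINOMEscan kinase panel screen.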

| SMILES | %Inh [%] |
| --- | --- |
| O=c1cc(N2CCOCC2)nc2n(Cc3cccc(Cl)c3Cl)c(C3CC3)nn12 [GSK2358994] | 0 |
| CCc1nc(-c2cccc(C)c2)c(-c2ccnc(NCc3ccccc3)c2)s1 | 0 |
| COc1cc2c(cc1OCCN1CCN(C)CC1)ncc1c3ccc(C#N)cc3[nH]c21 | 92.6 |
| NCC(NC(=O)c1cc(-c2cn[nH]c2)c(-c2ccnc3[nH]ccc23)s1)c1ccccc1.O=C(O)C(F)(F)F.O=C(O)C(F)(F)F (stereo not drawn) [GSK1325775] | 66 |
| O=c1cc(N2CCOCC2)nc2n(Cc3cccc4ccccc34)ccn12 [GSK2333389] | 31 |
| O=C(Nc1n[nH]c2cc(-c3cccc(F)c3)ccc12)C1CC1 [SB-735464] | 7 |
| C[C@@H](Oc1cc(-n2cnc3ccc(NC(=O)NC(C)(C)C)cc32)sc1C(N)=O)c1ccccc1Cl [GSK346294] | 40 |
| Cn1ccc2ncnc(Oc3ccc(NC(=O)Nc4ccncc4)c(Cl)c3)c21 | 21 |
| Nc1nc(-c2ccc3c(N)n[nH]c3c2)cc(N2CCCC2)n1 [GSK2227430] | 36 |
| O=C(NOCC1CC1)c1ccc(F)c(F)c1Nc1ccc(I)cc1Cl | 0 |
| Cn1cc(-c2ccc3c(c2)CCN3C(=O)Cc2ccccc2Cl)c2c(N)ncnc21 [GSK2608885] | 0 |
| COc1ccc(S(=O)(=O)NC2CCN(c3cc(C)nc(Nc4cccc(C#N)c4)n3)CC2)cc1.O=C(O)C(F)(F)F [GSK1653539] | 3 |
| Cc1ccc(C(=O)NCC(N)=O)cc1-n1c(C)cc(OCc2ccc(F)cc2F)c(Br)c1=O | 12 |
| N#Cc1ccc(-c2cc(-c3c[nH]nc3-c3ccccn3)ccn2)cc1 [GW693028] | 38 |
| Fc1ccc(-c2ncn(CCCN3CCOCC3)c2-c2cccnc2)cc1 [SB-211743] | 2 |
| COc1cc2ncn(-c3cc(OCc4sccc4Cl)c(C(N)=O)s3)c2cc1OC [GSK448459] | 14 |
| O=C(NCCNc1ccnc(Nc2ccc(F)cc2)n1)c1cc2ccccc2s1 [GSK1379874] | 37 |

| SMILES | %Inh [%] |
| --- | --- |
| CCc1ccnc(/C=C/c2n[nH]c3cc(Sc4ccccc4C(=O)NC)ccc23)c1 | 0 |
| Cc1nnc(-c2ccc3ncc(-c4ccc(S(C)=O)cc4)n3c2)o1 (stereo not drawn) | 0 |
| CCn1cnc2c(N)ncnc21 [GW345098] | 1 |
| Nc1nccc(-c2c(-c3ccc(F)cc3)ncn2C2CCN(CC(F)(F)F)CC2)n1 [SB-236560] | 0 |
| O=C(NCCNc1ccnc(Nc2ccc(F)cc2)n1)Nc1ccccc1F [GSK1379880] | 0 |
| O=c1cc(N2CCOCC2)nc2n(Cc3cccc(C(F)(F)F)c3)ccn12 [GSK2297543] | 6 |
| COc1ccc(Nc2nccc(N3CCC(NC(=O)Nc4cc(C)ccc4C)C3)n2)cc1 (stereo not drawn) [GSK1379741] | 0 |
| O=C1NC(=O)C(N2CCc3ccccc32)=C1c1cccc(Cl)c1 [SB-408010] | 21 |
| Cc1c(Cn2c(C)nn3c(=O)cc(N4CCOC(C)C4)nc23)cccc1C(F)(F)F (stereo not drawn) [GSK2344444] | 13 |
| Fc1ccc(-c2ncn(CCCN3CCOCC3)c2-c2ccccn2)cc1 [SB-211742] | 0 |
| Cc1c2ccc(N(C)c3ccnc(Nc4cccc(S(N)(=O)=O)c4)n3)cc2nn1Cc1ccccc1.Cl.Cl [GW787226] | 0 |
| CC(C)(C)n1cnc2c(N)ncnc21 [SKF-97359] | 11 |
| COCCNC(=O)c1ccc(-c2cc(C(=O)NC3CC3)cc(F)c2C)cc1 [GW868318] | 10 |
| Cc1cccc(-c2nc(Nc3ccc4ncsc4c3)c3ccccc3n2)n1 [GW867588] | 0 |
| CN(C(=O)c1ccc(-c2cc(-c3c[nH]nc3-c3ccccn3)ccn2)cc1)C1CCOCC1 [GW810083] | 0 |
| Cc1ccc(NC(=O)c2ccnc(N3CCN(C)CC3)c2)cc1-c1ccc(C(=O)NCC2CC2)cc1 [GW775604] | 0 |

Tested on: CSF1R-autoinhibited
Conditions: concentration: 1 μM, replicates: in singlicate; n = 1

| SMILES | %Inh [%] |
| --- | --- |
| O=c1cc(N2CCOCC2)nc2n(Cc3cccc(Cl)c3Cl)c(C3CC3)nn12 [GSK2358994] | 0 |
| CCc1nc(-c2cccc(C)c2)c(-c2ccnc(NCc3ccccc3)c2)s1 | 0 |
| COc1cc2c(cc1OCCN1CCN(C)CC1)ncc1c3ccc(C#N)cc3[nH]c21 | 99.3 |
| NCC(NC(=O)c1cc(-c2cn[nH]c2)c(-c2ccnc3[nH]ccc23)s1)c1ccccc1.O=C(O)C(F)(F)F.O=C(O)C(F)(F)F (stereo not drawn) [GSK1325775] | 0 |
| O=c1cc(N2CCOCC2)nc2n(Cc3cccc4ccccc34)ccn12 [GSK2333389] | 0 |
| O=C(Nc1n[nH]c2cc(-c3cccc(F)c3)ccc12)C1CC1 [SB-735464] | 0 |
| C[C@@H](Oc1cc(-n2cnc3ccc(NC(=O)NC(C)(C)C)cc32)sc1C(N)=O)c1ccccc1Cl [GSK346294] | 15 |
| Cn1ccc2ncnc(Oc3ccc(NC(=O)Nc4ccncc4)c(Cl)c3)c21 | 0 |
| Nc1nc(-c2ccc3c(N)n[nH]c3c2)cc(N2CCCC2)n1 [GSK2227430] | 0 |
| O=C(NOCC1CC1)c1ccc(F)c(F)c1Nc1ccc(I)cc1Cl | 0 |
| Cn1cc(-c2ccc3c(c2)CCN3C(=O)Cc2ccccc2Cl)c2c(N)ncnc21 [GSK2608885] | 0 |
| COc1ccc(S(=O)(=O)NC2CCN(c3cc(C)nc(Nc4cccc(C#N)c4)n3)CC2)cc1.O=C(O)C(F)(F)F [GSK1653539] | 0 |
| Cc1ccc(C(=O)NCC(N)=O)cc1-n1c(C)cc(OCc2ccc(F)cc2F)c(Br)c1=O | 0 |
| N#Cc1ccc(-c2cc(-c3c[nH]nc3-c3ccccn3)ccn2)cc1 [GW693028] | 0 |
| Fc1ccc(-c2ncn(CCCN3CCOCC3)c2-c2cccnc2)cc1 [SB-211743] | 0 |
| COc1cc2ncn(-c3cc(OCc4sccc4Cl)c(C(N)=O)s3)c2cc1OC [GSK448459] | 0 |
| O=C(NCCNc1ccnc(Nc2ccc(F)cc2)n1)c1cc2ccccc2s1 [GSK1379874] | 8 |

| SMILES | %Inh [%] |
| --- | --- |
| CCc1ccnc(/C=C/c2n[nH]c3cc(Sc4ccccc4C(=O)NC)ccc23)c1 | 66 |
| Cc1nnc(-c2ccc3ncc(-c4ccc(S(C)=O)cc4)n3c2)o1 (stereo not drawn) | 7 |
| CCn1cnc2c(N)ncnc21 [GW345098] | 0 |
| Nc1nccc(-c2c(-c3ccc(F)cc3)ncn2C2CCN(CC(F)(F)F)CC2)n1 [SB-236560] | 68 |
| O=C(NCCNc1ccnc(Nc2ccc(F)cc2)n1)Nc1ccccc1F [GSK1379880] | 0 |
| O=c1cc(N2CCOCC2)nc2n(Cc3cccc(C(F)(F)F)c3)ccn12 [GSK2297543] | 0 |
| COc1ccc(Nc2nccc(N3CCC(NC(=O)Nc4cc(C)ccc4C)C3)n2)cc1 (stereo not drawn) [GSK1379741] | 0 |
| O=C1NC(=O)C(N2CCc3ccccc32)=C1c1cccc(Cl)c1 [SB-408010] | 16 |
| Cc1c(Cn2c(C)nn3c(=O)cc(N4CCOC(C)C4)nc23)cccc1C(F)(F)F (stereo not drawn) [GSK2344444] | 0 |
| Fc1ccc(-c2ncn(CCCN3CCOCC3)c2-c2ccccn2)cc1 [SB-211742] | 0 |
| Cc1c2ccc(N(C)c3ccnc(Nc4cccc(S(N)(=O)=O)c4)n3)cc2nn1Cc1ccccc1.Cl.Cl [GW787226] | 64 |
| CC(C)(C)n1cnc2c(N)ncnc21 [SKF-97359] | 28 |
| COCCNC(=O)c1ccc(-c2cc(C(=O)NC3CC3)cc(F)c2C)cc1 [GW868318] | 5 |
| Cc1cccc(-c2nc(Nc3ccc4ncsc4c3)c3ccccc3n2)n1 [GW867588] | 4 |
| CN(C(=O)c1ccc(-c2cc(-c3c[nH]nc3-c3ccccn3)ccn2)cc1)C1CCOCC1 [GW810083] | 31 |
| Cc1ccc(NC(=O)c2ccnc(N3CCN(C)CC3)c2)cc1-c1ccc(C(=O)NCC2CC2)cc1 [GW775604] | 0 |

Reference: PMC5540273 (PLoS ONE, 2017)
